Assay outcomes (PubChem)
A selection: hits, their analogues and other compounds. The true share with any hit is near 18%.
IL-1B inflam inh = qHTS for Inhibitors of Inflammasome Signaling: IL-1-beta AlphaLISA Primary Screen | THP-1 LPS/ATP IL-1B secretion, AlphaLISA, 16 h; stronger effect = lower value | activity change, % at 57.5 µM | 360,000 tested, 4.7% active | AID 743279, 2014; in the data active = activity change below about -50%; inconclusive = mostly about -30% to -49%
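Secreted IL-1B measured by AlphaLISA bead assay after 16 h compound exposure of THP-1 cells; compounds (final up to 57.5 uM) added 1 h before LPS (250 ng/mL) and ATP (1.25 mM) stimulation; lower signal means less secretion.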
DT40 TDP1 CPT = qHTS for Inhibitors of human tyrosyl-DNA phosphodiesterase 1 (TDP1): qHTS in cells in presence of CPT | chicken DT40 Tdp1-/-;hTDP1 cells + 20 nM CPT, ATP luminescence, 48 h | Potency, µM (highest dose often 46.2 µM), usual class: inhibitors | 420,000 tested, 12% active; also: nearly all actives have a fitted effect of over 55% in size
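Chicken DT40 Tdp1-/- cells stably complemented with human TDP1 were seeded at 400 cells/well in medium containing 20 nM camptothecin, exposed to pin-transferred compounds, and grown at 37 °C for at least 48 hr. Viability was read as ATP luminescence.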
LDHA inh = qHTS assay for inhibitors of human lactate dehydrogenase; L-lactate dehydrogenase A chain (Homo sapiens), P00338; purified LDHA, NADH/diaphorase-resazurin fluorescence; stronger effect = lower value; activity change, % (values are at about 110 or 230 µM); 480,000 tested, 0.15% active; AID 1347041, 2019; in the data active = activity change below about -30%; inconclusive = mostly about -25% to -30%
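Remaining NADH was detected by diaphorase (0.133 mg/mL) converting 37 µM resazurin to fluorescent resorufin, read at 0 and 20 minutes. The preceding 5-minute room-temperature reaction used 2 nM LDHA, 0.2 mM sodium pyruvate and 0.06 mM NADH at pH 7.4.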
Gal4-VP16 FLuc = VP16 counterscreen qHTS for inhibitors of ROR gamma transcriptional activity | Potency, µM (doses to about 53.6 µM), usual class: inhibitors | AID 2546, 2010 | 310,000 tested, 3.5% active | Drosophila S2 Gal4-VP16 UAS-luciferase, luminescence, 20 h;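 also: Gal4-VP16 expression switched on by copper sulfate through the metallothionein promoter; nearly all actives have a fitted effect of over 50% in size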
RORg inh = qHTS for inhibitors of ROR gamma transcriptional activity. AID 2551, 2010. Potency, µM (series often up to 53.6 µM), most hits filed as inhibitors. Drosophila S2 Gal4-RORgamma UAS-luciferase reporter, 20 h. 310,000 tested, 5.4% active; also: nearly all actives have a fitted effect of over 60% in size
Target sequence (P51450 whole entry, looked up, the tested form may be a part): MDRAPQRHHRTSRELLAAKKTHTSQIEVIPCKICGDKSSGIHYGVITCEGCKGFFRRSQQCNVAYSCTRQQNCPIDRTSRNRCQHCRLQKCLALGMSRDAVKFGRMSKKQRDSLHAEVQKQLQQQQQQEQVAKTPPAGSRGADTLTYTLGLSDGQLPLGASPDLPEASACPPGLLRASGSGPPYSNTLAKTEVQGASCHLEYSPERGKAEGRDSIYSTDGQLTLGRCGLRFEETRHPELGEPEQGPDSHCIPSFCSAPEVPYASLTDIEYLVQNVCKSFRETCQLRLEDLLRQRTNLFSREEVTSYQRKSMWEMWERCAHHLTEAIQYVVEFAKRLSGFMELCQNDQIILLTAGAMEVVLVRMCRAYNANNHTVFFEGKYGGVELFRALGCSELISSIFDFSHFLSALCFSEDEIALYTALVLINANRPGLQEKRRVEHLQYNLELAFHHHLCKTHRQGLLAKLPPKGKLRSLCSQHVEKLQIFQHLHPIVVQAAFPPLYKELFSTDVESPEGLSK
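Stable Schneider cell line, Gal4 DNA-binding domain fused to ROR gamma, UAS-luciferase. Cmpd 1 hr RT → CuSO4 700 uM final → 20 hr RT → luciferase reagent 10 min → luminescence.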
TDP1 cell noCPT = qHTS for Inhibitors of human tyrosyl-DNA phosphodiesterase 1 (TDP1): qHTS in cells in absence of CPT | 420,000 tested, 15% active | Potency, µM (top dose mostly 46.2 µM), usual class: inhibitors | DT40 Tdp1-/- hTDP1 cells, no CPT, ATP luminescence, 48 h | AID 686978, 2013; also: nearly all actives have a fitted effect of over 55% in size
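DT40 Tdp1-/-;hTDP1 cells, no CPT (DMSO vehicle only), 400 cells/well; compounds pin-transferred; ≥48 hr, 37 °C; CellTiter-Glo 30 min RT dark, luminescence read.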
Hits are given with their value; - = inactive; ? = inconclusive; . = no result shown; [ ] = another dose, or the depositor's remark. Unless noted, calls follow the shape of the dose curve; as a rule, active = well fitted curve in the direction sought with a large enough effect; inconclusive = small, poorly fitted or top-dose-only effect, or another doubt; inactive = no such curve, though single readings can be large; an effect the other way counts as inactive or inconclusive.

SMILES | IL-1B inflam inh | DT40 TDP1 CPT | LDHA inh | Gal4-VP16 FLuc | RORg inh | TDP1 cell noCPT
CCc1cc(-c2n[nH]c(=S)n2CC)cs1 | - | - | - | 10µM | ? | -
O=C(O)[C@@H]1[C@@H]2C[C@H]3c4[nH]c5ccccc5c4CCN3C[C@@H]2CC[C@@H]1O | . | . | . | - | - | .
COc1ccc(N2CCN(c3nc4ccc(C(=O)c5ccccc5)cc4n4cnnc34)CC2)cc1 | . | 16.4µM | - | . | . | -
Cc1nc2ccccc2c2nc3ccccc3n12 | - | ? | - | - | - | 20.6µM
CCCCCn1c(CCCNC(=O)c2ccc(Cl)cc2)nc2ccccc21 | . | ? | - | . | . | 16µM
Cc1nc(SCC(=O)NN2C(=O)NC3(CCCCC3)C2=O)c2ccccc2n1 | . | . | - | . | . | .
CCc1ccccc1S(=O)(=O)Cc1ccc(C(=O)NC2CCCC2)o1 | - | - | - | - | - | -
Cc1ccc(-c2cc(C(=O)Nc3ccc(C(N)=O)cc3)c3ccccc3n2)o1 | . | . | - | . | . | .
CN(C)S(=O)(=O)c1cccc(NC(=O)c2cccc(Oc3ccccc3)c2)c1 | . | . | - | . | . | .
C=CCn1c(C)cc(C(=O)CSc2nc3cc([N+](=O)[O-])ccc3o2)c1C | . | . | - | . | . | .
COc1ccc(C)cc1NC(=O)CNC(=O)CNc1ccc(C)cc1Br | . | . | - | . | . | .
Cc1sc2ncnc(Sc3ccccc3C(=O)Nc3ccccc3Cl)c2c1C | - | 23µM | - | - | ? | 18µM
Cc1cc(/C=N/NC(=O)c2ccc(O)cc2)c(C)n1CC(C)C | -53 | ? | - | - | 7.9µM | -
N#Cc1cccnc1NCCNc1cnc2ccccc2n1 | . | . | - | . | . | .
O=C(CSc1n[nH]c(=O)[nH]c1=O)N/N=C/c1ccccc1O | - | 13µM | - | - | - | -
COC(=O)c1cccc(CN2C(=O)C(C)Oc3ccc(C)cc32)c1 (stereo unspecified) | - | 21µM | - | . | . | 21µM
COc1ccc(Nc2nc(-c3cccc(OC)c3O)nc3ccccc23)cc1 | - | ? | - | - | - | 16µM
COc1cccc(OC)c1C(=O)C1CC(=O)Nc2c1c(C)nn2-c1cccc(C)c1C (stereo unspecified) | . | . | - | . | . | .
O=C1C=CC(=O)C(CNc2ccc(C(=O)OCc3ccccc3)cc2)=C1 | -100 | 5.8µM | - | . | . | 4.1µM
Cc1ccc(-c2c3c(=O)n(C)c(=O)n(C)c3c3n2CCOC3c2coc3ccccc3c2=O)cc1 (stereo unspecified) | . | . | - | . | . | .
Cc1nc(-c2ccccc2)sc1C(=O)N1CCN(Cc2ccccc2F)CC1 | . | . | - | . | . | .
CCN(CC)S(=O)(=O)c1ccc(NC(=O)COc2ncnc3ccc(Br)cc23)cc1 | . | . | - | . | . | .
COc1ccc(CNC(C)CCc2ccccc2)cc1 (stereo unspecified) | - | ? | - | . | . | ?
Cc1oc(-c2ccccc2)nc1C(=O)Nc1cccc(F)c1 | . | . | - | . | . | .
O=C(NCCN1C(=O)S/C(=C\c2ccc(Cl)cc2)C1=O)c1ccc(F)c(S(=O)(=O)N2CCOCC2)c1 | - | 6.5µM | - | - | ? | 5.8µM
SMILES | IL-1B inflam inh | DT40 TDP1 CPT | LDHA inh | Gal4-VP16 FLuc | RORg inh | TDP1 cell noCPT
CNCc1ccc(-c2cc(Cl)cc(Cl)c2)o1 | . | . | - | . | . | .
CCOC(=O)C1CCCN(C(c2ccccn2)c2c(C)[nH]c3ccccc23)C1 (stereo unspecified) | - | - | - | - | 13µM | -
CCOc1ccccc1C(=O)N/N=C/c1coc2ccc(C)cc2c1=O | - | 18µM | - | - | - | ?
CCOC(=O)C(CC(C(=O)OCC)C(=O)OCC)C(=O)OCC | . | . | - | . | . | .
CCCCn1c(=O)[nH]c(=O)c2c1nc(-c1ccc3ccccc3c1)n2CC | - | ? | - | - | - | ?
Cc1nn(CN(Cc2ccccc2)CC(F)(F)F)c(=O)c2ccccc12 | . | . | - | . | . | .
CCOc1ccc(-c2nc(C#N)c(N3CCN(C(=O)c4cccs4)CC3)o2)cc1 | . | . | - | . | . | .
Cn1ncc(Cl)c(Oc2ccccc2)c1=O | - | - | - | - | - | -
O=S(=O)(c1ccccc1)c1nc(-c2cccc(Cl)c2)oc1N1CCOCC1 | - | ? | - | - | - | 18µM
CCCCCCCCCn1c2c(c(=N)c3c1CCC3)CCCC2 | -99 | 0.026µM | - | ? | 4µM | 0.018µM
CCN(CC)S(=O)(=O)c1ccc(NCc2cc(C)ccc2C)cc1 | . | . | - | . | . | .
Cc1ccccc1Cn1c(=O)n(Cc2ccco2)c(=O)c2oc3ccccc3c21 | . | - | - | . | . | -
O=C(N/N=C\c1ccc(Sc2ccccn2)o1)c1cccc(Br)c1 | ? | - | - | ? | 8.91µM | -
O=C(/C=C/Nc1ccc(Oc2ccccc2Cl)cc1)c1ccco1 | - | 18µM | - | -[10 µM] | - | 15µM
CCOc1ccc(NC(=O)CSc2nc(-c3ccccc3)c3cc(OCC)ccc3n2)cc1 | . | 15µM | - | . | . | ?
CCOc1cccc2cc(C(=O)NCc3ccc(OC(F)F)c(OC)c3)c(=O)oc12 | . | . | - | . | . | .
CN(CC(=O)Nc1ccccc1Br)C(=O)c1ccccc1OCc1ccccc1Cl | -82.2 | ? | - | . | . | 18.4µM
O=C(O)c1c2c(nc3ccccc13)-c1ccccc1CC2 | - | - | - | - | - | -
COC(=O)c1ccc(Oc2ccc3nnc(C)n3n2)cc1 | - | - | - | - | - | -
CCOc1cccc(-c2cc(C(=O)Nc3ccon3)c3ccccc3n2)c1 | - | ? | - | - | ? | 9.2µM
O=C(OCC(=O)N1CCCCCC1)c1cnc2ccccc2n1 | . | . | - | . | . | .
CCS(=O)(=O)CCSC(C)C(=O)O (stereo unspecified) | . | . | - | . | . | .
CC(C)(C)c1ccc(OCCn2c(CCNC(=O)C3CCCCC3)nc3ccccc32)cc1 | . | 11µM | - | . | . | 3.2µM
CCCCOc1ccc(C(=O)NC(=S)NCCCO)cc1Br | . | . | - | . | . | .
CCc1ccc(N2CCC(CN)C2)cc1 (stereo unspecified) | . | . | - | . | . | .
